Compound activity deposited in PubChem by Broad Institute.
The list is a sample of the results.
aSyn 5UTR act = Activators via SNCA 5'UTR binding, MLPCN. 7.1% of 300,000 active. alpha-synuclein 5'UTR reporter, activators screen. AID 1814. activity score, % (tested at 7.5 µM), hits read low; in the data active = activity score below about -60%
* = called active by the depositor.

SMILES	aSyn 5UTR act
Cc1ccc(NC(=O)c2cc3cccc([N+](=O)[O-])c3[nH]2)cc1	-110.4*
O=C(ONc1ccc(N=NC(=O)c2ccccc2O)cc1)c1ccccc1	-85.8*
O=c1sc2ccccc2n1CCCOc1ccccc1	-137.0*
O=C(c1ccc(-c2ccc([N+](=O)[O-])cc2Cl)o1)N1CCOCC1	-134.6*
CC(C)NC(=O)c1[nH]nc2c1CCc1ccccc1-2	-164.9*
CC(/C=N/NC(=O)c1cccs1)=C\c1ccccc1	-99.2*
Cc1occc1C(=O)O/N=C(\N)c1ccc(Cl)cc1	-70.8*
CCOc1ccc(NC(=S)NC(=O)/C=C/c2ccc(Br)cc2)c([N+](=O)[O-])c1	-78.7*
O=C(Nc1ccc(N2CCOCC2)c(Cl)c1)c1cc(F)c(F)cc1Cl	-63.8*
S=C(Nc1ccc2[nH]ccc2c1)NC1CCCCC1	-104.9*
O=C(c1cc(-c2cccc(Cl)c2)on1)N1CCCCCC1	-174.8*
Cc1ccc2nc(-c3ccccn3)c(NC3CCCC3)n2c1	-165.4*
O=[N+]([O-])c1cccc(/C=C/c2nc3ccc([N+](=O)[O-])cc3[nH]2)c1	-151.6*
COc1ccc(-c2c(C#N)c(N)nc(Sc3ccc(Cl)cc3)c2C#N)cc1	57.5
CSc1nc2ccc(NC(=O)C3CCCO3)cc2s1 (configuration not stated)	-125.4*
Nc1c(C(=O)Nc2ccc(Cl)cc2)oc2ccccc12	-252.7*
CCCCn1cnc2sc(-c3ccccc3)cc2c1=O	-212.7*
CS(=O)(=O)N1CCc2cc(C(=O)Nc3ccccc3Cl)ccc21	-95.6*
COCC(C)NC(=O)c1cc(-c2cccc(OC)c2)on1 (configuration not stated)	-132.9*
CC(NC(=O)c1sc2ccccc2c1Cl)C1CCCO1 (configuration not stated)	-65.4*
COc1ccccc1-n1cnc(N)c1C(=O)c1ccccc1	-152.8*
COc1ccc(C2CC(c3ccc4ccccc4c3)=NN2C(=O)COC(=O)C2CCC(=O)N2)cc1 (configuration not stated)	-151.9*
CCCc1ccc(-c2cc(C(=O)NCCc3ccc(S(N)(=O)=O)cc3)c3ccccc3n2)cc1	-115.4*
OCc1nc2ccccc2n1CCCOc1ccc(Br)cc1	-104.3*
Cc1cccc(C(=O)NNC(=O)c2ccccc2O)c1	-75.8*
SMILES	aSyn 5UTR act
CCC(=O)Nc1nc(-c2ccc3c(c2)OCCO3)cs1	-136.3*
CSc1cccc(NC(=S)Nc2ccc(F)cc2)c1	-196.4*
C=CCN1C(=O)S/C(=C\c2ccc(N3CCOCC3)cc2C)C1=O	-151.6*
O=C(CSc1nnc(-c2cccnc2)o1)Nc1ccc(Br)cc1	-76.7*
C/C(N)=C(/C#N)C(=O)CSc1nnc(-c2ccc3c(c2)OCO3)o1	59.7
COc1cc(C2Nc3ccc4ncccc4c3C3=C2C(=O)CCC3)ccc1O (configuration not stated)	-102.3*
Nc1ccc2nc(-c3ccc(N)c(Cl)c3)[nH]c2c1	-114.7*
COc1ccc(/C=C/c2ccc3c(Br)ccc(O)c3n2)cc1	-150.5*
Cc1nnc(NC(=O)c2ccc3ccccc3c2)s1	-145.2*
COc1ccc(OC)c(NS(=O)(=O)c2ccc(N3CCCC3=O)cc2)c1	110.7
CN=c1scc(-c2ccccc2F)n1/N=C/c1ccc[nH]1	83.1
CN(C)c1ccc(/C=C(\C#N)C(=O)NCc2ccco2)cc1	-102.0*
Cc1nc(N)sc1C(=O)N/N=C/c1ccccc1[N+](=O)[O-]	-133.0*
COc1ccc(C2=NOC(CNC(=S)N3CCOCC3)C2)cc1 (configuration not stated)	-132.0*
O=C(CC(=O)c1ccccc1)Nc1ccccn1	-130.1*
Cc1cc(C)n(-c2nnc(NC34CC5CC(CC(C5)C3)C4)nn2)n1	-172.2*
Nc1nnc(SCC(=O)c2ccc3ccccc3c2)s1	-134.7*
Cc1cccc2c1cnn2C(=O)Nc1cc(F)ccc1F	-177.7*
Oc1ccccc1-c1nnc(COc2ccc(Cl)cc2Cl)o1	-170.1*
O=C1c2ccccc2C(=O)N1CCCOc1ccccc1	-61.8*
CC(C)(C)n1ncc2c(=O)n(CC(=O)NCc3ccco3)cnc21	-92.9*
CC1CCN(C(=O)CSc2nnc(-c3cccs3)o2)CC1	-79.3*
CC(C)c1ccc(/C=C/C(=O)N2CCOCC2)cc1	-155.8*
c1ccc(-c2csc(-c3cccnc3)n2)cc1	-77.5*
CC(C)(C)C(=O)Cn1ncc(N2CCCC2)c(Br)c1=O	-71.5*
SMILES	aSyn 5UTR act
Cc1ccc(CC(=O)Nc2ccc(Cl)cn2)cc1	-101.1*
CC(=O)Nc1ccc(NC(=S)NC(=O)/C=C/c2ccc(Cl)cc2)cc1	-75.0*
O=Cc1ccc(O)c2ncccc12	62.8
CC1CN(C(=O)c2ccc(-c3ccccc3Cl)o2)CC(C)O1 (configuration not stated)	-64.4*
CC(=O)OCC(=O)N1N=C(c2ccc3ccccc3c2)CC1c1ccccc1 (configuration not stated)	-106.2*
Cc1csc(NC(=O)Cc2ccc(F)cc2)n1	-64.7*
Cc1ccc(-c2cc(C(=O)NCc3cccnc3)no2)cc1	-90.5*
Nn1c(SCc2ccccc2)nc2c(cnn2-c2ccccc2)c1=O	-89.8*
CC(=O)c1cccc(Nc2nc(-c3ccccc3)cs2)c1	-144.9*
O=C(Cc1ccc(N2CCNC2=O)cc1)N1CCCC(Nc2cccc(F)c2)C1 (configuration not stated)	63.8
